Experimental data from PubChem BioAssay (NCATS).
Records with an inconclusive call do not appear. The source made the active and inactive calls. The call rests on the fitted dose curve; in most records, active means well fitted inhibition curve with a large enough effect; inconclusive means small, poorly fitted or top-dose-only effect, or effect the other way; inactive means flat fitted curve, though single readings scatter.

Target: Ubiquitin carboxyl-terminal hydrolase 2 (Homo sapiens) (UniProt O75604)
Sequence (O75604 whole entry, looked up): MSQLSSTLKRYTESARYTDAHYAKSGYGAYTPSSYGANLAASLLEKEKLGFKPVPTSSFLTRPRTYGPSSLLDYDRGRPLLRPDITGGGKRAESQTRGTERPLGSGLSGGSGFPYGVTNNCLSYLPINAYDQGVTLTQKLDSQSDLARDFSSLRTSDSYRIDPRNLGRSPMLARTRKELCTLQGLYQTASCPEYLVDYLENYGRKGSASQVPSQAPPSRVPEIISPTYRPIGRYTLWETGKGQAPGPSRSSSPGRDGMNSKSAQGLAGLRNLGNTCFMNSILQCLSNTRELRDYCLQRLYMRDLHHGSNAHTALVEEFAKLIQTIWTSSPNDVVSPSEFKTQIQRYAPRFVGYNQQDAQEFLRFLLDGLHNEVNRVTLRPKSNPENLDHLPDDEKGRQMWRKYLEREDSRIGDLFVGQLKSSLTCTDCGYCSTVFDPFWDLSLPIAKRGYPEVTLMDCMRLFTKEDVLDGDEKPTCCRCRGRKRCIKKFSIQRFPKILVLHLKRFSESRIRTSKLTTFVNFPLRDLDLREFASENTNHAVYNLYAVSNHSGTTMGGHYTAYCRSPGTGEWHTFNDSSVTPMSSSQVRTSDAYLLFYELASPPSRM
Assay: qHTS Validation Assay for Inhibitors of Ubiquitin-specific Protease USP2a Using CHOP2 as the Reporter (AID 463106)
Details: USP2a cleavage of CHOP2 reporter, enzymatic; series mostly up to 38.3 µM
Description: NIH Molecular Libraries Screening Centers Network [MLSCN]
NIH Chemical Genomics Center [NCGC]
PI Name: Nicholson, Ben. Progenra Inc, Malvern, PA
Homeostasis of cellular proteins is maintained through a combination of synthesis and degradation. The pathway that accounts for the majority of protein degradation is the ubiquitin-proteasomal pathway. Ubiquitin (Ub) is highly conserved in all cells and the generation of a multi-Ub chain typically targets proteins for degradation by the proteasome. However, ubiquitination is highly reversible and dynamic. Deubiquitination, the reverse process, is catalyzed through the action of enzymes referred to as isopeptidases or deubiquitinating enzymes (DUBs). This group of enzymes is collectively responsible for maintaining adequate pools of free ubiquitin and regulating the ubiquitination status of cellular proteins. The class of DUBs referred to as the ubiquitin-specific proteases (USP) family functions endoproteolytically to cleave Ub chains from a wide range of protein substrates. USP2a deubiquitinates fatty acid synthase (FASN) which has recently been identified as an emerging oncology target. To identify inhibitors of USP2a a cell-free assay was employed.
The reporter enzyme chosen is an enterokinase called CHOP2, which is activated when the Ub is cleaved by USP2. The free and now activated reporter can subsequently act on its reporter substrate. […] The assay was developed by Progenra, Inc. and has been licensed for sale by LifeSensors, Inc. as Ub-CHOP2-Reporter-Kit (#PR1101).
NCGC Assay Protocol Summary:
The assay buffer, prepared fresh at the day of the assay, contains 20mM Tris-HCl pH 8.0, 2mM CaCl2, 2mM beta-Mercaptoethanol, 0.05% CHAPS. 3ul of 20nM (10nM final) USP2 core, which is stored on ice, is dispensed into a medium-binding black solid Kalypsys 1,536 well plate using the Kalypsys dispenser. The assay plate is then pinned with 23nL compound with the Kalypsys pintool in columns 5-48. The controls are pinned as follows: column 1 two-fold dilutions of 2M NEM in duplicate; column 2 2M NEM (final concentration 38.2mM); column 3&4 DMSO. The assay plate is incubated at RT for 30min. Subsequently, 1.5uL of 100nM (25nM final) Ub-CHOP2 and 1.5uL of 100nM (25nM final) Reporter Substrate (both stored on ice and protected from light) were dispensed into the plate using the Kalypsys dispenser. Plates were read after 60min RT incubation on a ViewLux (Perkin Elmer) plate reader using the following wavelengths Ex 485nm /Em 531nm.
Data were normalized to the to AC100 inhibition (NEM). Concentration-response curves were fitted to the normalized data and the concentration-response curves were then classified based on curve quality (r2), response magnitude and degree of measured activity. The time zero reading was used to flag fluorescence artifacts.
Keywords: ubiquitination, deubiquitination, proteases, profluorescent, MLSMR, MLPCN, NIH Roadmap, qHTS, NCGC

SMILES | outcome
CCC1(c2ccc(N)cc2)CCC(=O)NC1=O (centres undefined) | inactive
CC(C)c1cccc(C(C)C)c1O | inactive
O=P1(N(CCCl)CCCl)NCCCO1 (centres undefined) | inactive
C=C(C)[C@H]1CN[C@H](C(=O)O)[C@H]1CC(=O)O | inactive
CC(C)(C)NCC(O)c1ccccc1Cl (centres undefined) | inactive
O=c1[nH]oc2c1CCNC2 | inactive
CC(C)N(CCC(C(N)=O)(c1ccccc1)c1ccccn1)C(C)C (centres undefined) | inactive
O=C(O)CCCc1ccc(N(CCCl)CCCl)cc1 | inactive
COc1ccc2c(c1OC)C(=O)O[C@H]2[C@@H]1c2cc3c(cc2CCN1C)OCO3 | inactive
CN1C(=O)CCS(=O)(=O)C1c1ccc(Cl)cc1 (centres undefined) | inactive
Cc1ncsc1CCCl | inactive
CC(NC(C)(C)C)C(=O)c1cccc(Cl)c1 (centres undefined) | inactive
O=C(CCCN1CCC2(CC1)C(=O)NCN2c1ccccc1)c1ccc(F)cc1 | inactive
NCCc1ccc(O)cc1 | inactive
